Assay outcomes (PubChem)
Cycloheximide cs = counter-screen hit for Shiga toxin inhibitors, cycloheximide; 12% of 300,000 active; cell reporter, cycloheximide protein synthesis inhibition counterscreen; max response, %; in the data active = max response mostly above about 13%, no sharp cut-off; inactive = mostly below about 14%; note: read at 38.3 µM for the half of the compounds with a filed dose; 0% is about no effect
FBPA Giardia inh = blocks Giardia fructose-bisphosphate aldolase activity | purified Giardia FBPA | Potency, µM (titrated, usually from 59.6 µM), for the others: top-dose activity, negative = inhibition, most hits filed as inhibitors | 0.71% of 290,000 active | AID 2451; note: potency is the fitted concentration of half-maximal effect; % is set by controls: 0 for no effect and ±100 for the full control effect; nearly all actives have a fitted effect of over 55% in size
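40 nM FBPA preincubated 10 min at RT with compound (up to 57.5 uM final), then substrate plus GAPDH/TPI/NAD/arsenate coupling and diaphorase/resazurin added. Fluorescence read after 20 min at RT, 525/598 nm.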
RE007 growth inh = less growth of the S. pombe RE007 Vpr strain. S. pombe RE007 Vpr strain, BacTiter-Glo ATP luminescence, 24 h. Potency, µM (top dose mostly 92.2 µM), without a hit: top-dose activity change, negative = less growth, most hits filed as inhibitors. 0.21% of 360,000 active; active = well fitted falling curve with a large enough effect; inconclusive = small, poorly fitted or top-dose-only effect; inactive = no such curve, though single readings can be large or run the other way; note: potency is the fitted concentration of half-maximal effect; % is set by controls: 0 for no effect and ±100 for the full control effect; nearly all actives have a fitted effect of over 50% in size
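Fission yeast strain RE007, carrying one chromosomally integrated HIV-1 vpr copy, was seeded at OD 0.01 in PMG+AL medium with 23 nL pinned compound. After 24 h at 30 °C and 99% humidity, viability was read by BacTiter-Glo luminescence.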
Tb PYK inh = T. brucei pyruvate kinase inhibition; 0.12% of 410,000 active; Potency, µM (doses to about 76.8 µM), inactives show at the top dose activity, negative = inhibition, hits mostly inhibitors; Q57TT1; TbPYK enzyme, Kinase-Glo Plus ATP luminescence, 45 min; note: potency is the fitted concentration of half-maximal effect; % is set by controls: 0 for no effect and ±100 for the full control effect; nearly all actives have a fitted effect of over 50% in size
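TbPYK + substrate in 50 mM TEA pH 7.2, 100 mM KCl, 10 mM MgCl2, 0.05% BSA, 0.01% Tween-20; cpd pinned; ADP 130 uM final; 45 min RT; Kinase-Glo Plus 10 min; luminescence endpoint.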
Shiga toxin inh = inhibitors of Shiga toxin in Vero cells; AID 2315; Vero cells, Shiga toxin protein synthesis inhibition reporter; 9.2% of 290,000 active; inhibition, % at 38.7 µM; in the data active = inhibition mostly above about 28%, no sharp cut-off; inactive = mostly below about 43%; note: 0% is about no effect
LmPK inh = inhibitors of Leishmania mexicana pyruvate kinase; purified LmPK, Kinase-Glo ATP luminescence, 1 h; Potency, µM (titrated, usually from 57.5 µM), for the others: at the highest dose activity change, negative = inhibition, hits mostly inhibitors; 0.37% of 290,000 active; note: potency is the fitted concentration of half-maximal effect; % is set by controls: 0 for no effect and ±100 for the full control effect
Target sequence (Q27686 whole entry, looked up): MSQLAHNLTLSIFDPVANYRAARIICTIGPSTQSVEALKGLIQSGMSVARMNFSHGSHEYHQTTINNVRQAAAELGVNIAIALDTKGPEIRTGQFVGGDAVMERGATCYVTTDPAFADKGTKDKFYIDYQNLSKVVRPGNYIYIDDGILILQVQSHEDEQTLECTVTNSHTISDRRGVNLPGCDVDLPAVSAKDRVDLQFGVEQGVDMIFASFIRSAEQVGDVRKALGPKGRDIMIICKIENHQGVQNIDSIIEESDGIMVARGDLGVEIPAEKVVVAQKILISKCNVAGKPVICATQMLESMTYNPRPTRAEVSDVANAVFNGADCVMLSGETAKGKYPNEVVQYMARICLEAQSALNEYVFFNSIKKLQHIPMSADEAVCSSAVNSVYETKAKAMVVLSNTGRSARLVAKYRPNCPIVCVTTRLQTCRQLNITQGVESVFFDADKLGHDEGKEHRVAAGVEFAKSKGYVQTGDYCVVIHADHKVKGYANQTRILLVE
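ATP generated from ADP (0.1 mM) and PEP (0.5 mM) by 0.1 nM LmPK over 1 h at room temperature (pH 7.2 imidazole buffer) was detected by coupled luciferase luminescence. Values were normalized to uninhibited and no-enzyme wells.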
Numbers without * were called inactive; ? = inconclusive; . = not tested or not shown; ! = not confirmed by another sample; [ ] = dose if it differs, or a comment. This is one part of a sample in which hits are shown more often than they occur. Unless noted, calls come from the whole dose curve; as a rule, active = well fitted curve in the direction sought with a large enough effect; inconclusive = small, poorly fitted or top-dose-only effect, or another doubt; inactive = no such curve, though single readings can be large; an effect the other way counts as inactive or inconclusive.

SMILES	Cycloheximide cs	FBPA Giardia inh	RE007 growth inh	Tb PYK inh	Shiga toxin inh	LmPK inh
O=C(O)c1ccc(N2C(=O)CC(N3CCN(c4cccc(C(F)(F)F)c4)CC3)C2=O)cc1 (configuration not stated)	-1	2%	-15%	1%	14	0%
CC1=C(C(=O)N(C(C)C)C(C)C)CC(CC(=O)NCCN2CCOCC2)C(=O)N1CCCN1CCCC1=O (configuration not stated)	.	.	11%	-12%	.	.
N#Cc1ccc(C2CC(OCCF)=CC(=O)O2)cc1 (configuration not stated)	.	.	5%	.	.	.
c1ccc(-c2nnc(CSc3nnc(-c4cccs4)o3)o2)cc1	2	-4%	2%	-5%	-1	6%
COc1cccc2c1C(=O)c1c(O)c3c(c(O)c1C2=O)C[C@@](O)(C(C)=O)C[C@@H]3O[C@H]1C[C@H](N)[C@H](O)[C@H](C)O1	5	?	-5%[18.4 µM]	0%	42*!	-20%
CCc1cccc(C)c1NC(=O)Nc1ccc2c(c1)OCO2	7	5%	14%	-2%	23	1%
O=C(NCc1ccco1)c1cccc(NC(=O)c2ccccc2)c1	-1	-2%	23%[3.69 µM]	.	-5	1%
COc1cc2c(cc1NC(=O)C(C)Sc1ccc(NC(C)=O)cc1)oc1ccccc12 (configuration not stated)	21*	4%	-1%	0%	12	2%
O=C(Nc1nc(-c2ccc(Cl)cc2Cl)cs1)c1ccc(OCC2CCCO2)cc1 (configuration not stated)	-3	-10%	-2%	-1%	-2	-1%
CCCCCCn1cc(CN2CC(N3CCN(CCO)CC3)CS2(=O)=O)nn1 (configuration not stated)	.	.	-8%	-4%	.	.
CC(O)CN=c1cc(-c2ccccc2)oc2ccc(Cl)cc12 (configuration not stated)	55*	5%	?	1%	77*	2%
COc1ccc(N/C=C/C(=O)C(F)(F)F)cc1	15	-12%	.	-4%	-58	4%
CCOC(=O)CC1(CCc2ccccc2)Oc2ccccc2O1	.	.	11%	.	.	.
O=C(Nc1ccncc1)c1ccc2ccccc2c1	43*	-4%	-25%	-5%	58*	-7%
O=C(CSc1nnc(-c2ccco2)o1)c1ccc[nH]1	50*	-17%	32%	1%	110*	-2%
CC(C)Oc1ccccc1C1C=C(C(=O)O)Nc2ncnn21 (configuration not stated)	.	.	.	5%	.	.
CCN=C1NN=C(c2c[nH]c3ccccc23)CS1	32*	-13%	1%	?	38*	-8%
O=C(Nc1ccc(N2CCOCC2)c(Cl)c1)c1ccc(Br)o1	79*	?	-5%	-6%	110*	-8%
CCN(CC)Cc1c(-c2ccccc2)[nH]c2ccc(C)cc2c1=O	29*	-6%	-17%	-1%	35*	7%
CCc1ccc(S(=O)(=O)c2nnn3c2nc(Nc2ccc(F)cc2)c2cc(Cl)ccc23)cc1	.	.	.	0%	.	.
O=C(NC(=S)Nc1ccc(NC(=O)c2ccccc2)cc1)c1ccc(F)cc1	12	.	21%	-5%	-5	10%
O=C1/C(=C/c2ccccn2)SC(=S)N1c1ccc(O)cc1	30*	-4%	-16%	5%	67*	-2%
Cc1c(CCO)c(=O)n(C)n1C(=O)c1ccc(F)cc1	1	0%	-7%	1%	-12	-5%
Fc1ccc(NC(=S)NNc2ncc(C(F)(F)F)cc2Cl)c(F)c1	21	8%	14%	-9%	48*	3%
CCCOC1CCCN(C(=O)c2cc(COc3ccc(F)c(F)c3)on2)C1 (configuration not stated)	44*	-4%	-8%	2%	109*	2%
SMILES	Cycloheximide cs	FBPA Giardia inh	RE007 growth inh	Tb PYK inh	Shiga toxin inh	LmPK inh
COc1ccc(-n2nc(C(=O)Nc3cc(C)ccn3)c3c4ccccc4n(C)c3c2=O)cc1	.	.	.	1%	.	.
COc1ccc(N=Nc2cc(C)ccc2O)cc1	48*	-1%	-21%	3%	82*	?
CCOC(=O)Cc1csc(NC(=O)/C=C/c2ccco2)n1	25*	-2%	11%	-6%	59*	1%
O=C(CN1CC(=O)Nc2ccccc21)Nc1ccc(F)c(F)c1	30*	?	-17%	-3%	75*	7%
CCc1nc2ccc(C(=O)NCCCn3ccnc3)cn2c1N(C)Cc1cc2ccccc2s1	.	.	?	-9%	.	.
CCOC(=O)Nc1nc(-c2ccc(F)cc2F)cs1	55*	-2%	-22%	2%	12*	1%
CNc1nc(C)nc(N/N=C/c2ccccc2)n1	28*	-26%	-7%	-1%	53	0%
O=C(NNC(=O)c1cccs1)c1ccncc1	16	6%	-3%	-4%	-12	-2%
Cc1ccc(N2C(=O)CS(=O)(=O)C23C(=O)N(Cc2ccc(Cl)cc2)c2ccccc23)cc1C (configuration not stated)	.	.	.	0%	.	.
CCOc1ccccc1C(=O)N1CCC(c2nc3ccccc3o2)CC1	.	.	.	-1%	.	.
CC(C)c1ccc2c(c1)NC(c1ccc(F)cc1)=NC(c1cccs1)=N2	.	.	.	1%	.	.
CN(C)N=Nc1ccc(-c2cn(Cc3ccccc3)cn2)cc1	47*	6%	1%	-1%	41*	-1%
CC(C)(C)c1ccc(C(=O)c2c[nH]c(C(=O)NCC3CCCO3)c2)cc1 (configuration not stated)	22*	-15%	-17%	1%	22	8%
Cc1cc(C)nc(SCC(=O)N2CCc3ccccc32)n1	.	.	0%	3%	.	.
CCc1nc2oc3ccccc3c(=O)c2c(=O)n1CCOC	-1	9%	0%	-1%	-1	-2%
Cc1ccc(Cl)cc1N1CCN(S(=O)(=O)c2ccc3c(c2)CC(=O)N3C)CC1	2	15%	-10%	0%	-3	-2%
CN(CC(=O)Nc1ccccc1Br)C(=O)CCC1CCCC1	57*	.	-8%	0%	45*	-6%
COc1cc(NC(=O)Cc2ccccc2)ccc1NC(=O)c1ccco1	14	-4%	7%	-3%	19	-2%
N/C(=N\OC(=O)c1cccc([N+](=O)[O-])c1)c1cccnc1	26*	0%	-6%	2%	23	-5%
COC(=O)c1ccc(COc2ccc3c(C)c(C)c(=O)oc3c2C)o1	15*	5%	16%	1%	65*	8%
Cc1ccc2oc(=O)c(/C=C(\O)C(C)(C)C)nc2c1	10	-25%	-7%	12%	28	2%
CCN(CCn1cccn1)C(=O)c1cc(COc2ccccc2SC)on1	65*	.	-8%	-4%	94*	-5%
O=C(O)CCCC(=O)Nc1ccc(N=Nc2ccccc2)cc1	19	13%	2%	3%	23	2%
